Screening data from PubChem BioAssay.
Hits are enriched below; roughly 5.7% of the tested compounds scored in any of these assays.
S2 tox: reduces viability in counter-screen for ATXN expression inhibitors. S2 cells (HEK-293 line with an ATXN2-luciferase reporter) viability, CellTiter-Fluor protease fluorescence, 24 h. Potency, µM (highest dose often 56.7 µM), hits mostly cytotoxic. 400,000 tested, 0.49% active. AID 651635; further: potency means the concentration at half of the fitted maximal effect; nearly all actives have a fitted effect of over 40% in size
TGFb inhibitor: blocks TGF-b signaling; HepG2 CAGA-GFP TGF-b/SMAD3 reporter, GFP fluorescence, 18 h; TGF-beta stimulated, 500 pg/mL final; Potency, µM (series often up to 46.1 µM), for the others: at the top dose activity, negative = inhibition, most hits filed as inhibitors; AID 588855; 410,000 tested, 1.2% active; further: potency means the concentration at half of the fitted maximal effect; on the % scale 0 is the no-effect control and ±100 the full control effect; nearly all actives have a fitted effect of over 65% in size
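Inhibition was scored as loss of TGF-beta-induced (500 pg/mL final, 18 hours, 37 degrees C) GFP in HEPG2 cells carrying a CAGA-GFP reporter, in DMEM with 1% FBS. Well GFP was summed per cell; Activity was normalised to unstimulated and stimulated DMSO wells, then concentration-response fitting.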
ATXN2 expr inh: inhibitors of ATXN2 expression. Potency, µM (top dose mostly 57 µM), for the others: at the highest dose activity change, negative = inhibition, usual class: inhibitors. 360,000 tested, 0.72% active. AID 1745845. HEK-293 ATXN2-luciferase reporter, luminescence, 24 h; further: potency means the concentration at half of the fitted maximal effect; on the % scale 0 is the no-effect control and ±100 the full control effect; nearly all actives have a fitted effect of over 55% in size
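ATXN2-luciferase reporter cells (luciferase flanked by upstream and downstream ATXN2 gene portions) were treated 24 h at 37 °C with compounds at up to 57 uM. SteadyGlo luminescence gave expression; GF-AFC fluorescence gave viability.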
IL1B secr inh: inhibitors of inflammasome signaling (IL-1 beta secretion); THP-1 LPS/ATP IL-1B secretion, AlphaLISA, 16 h; hits give low values; AID 743279; 360,000 tested, 4.7% active; activity change, % at 57.5 µM; in the data active means activity change below about -50%; inconclusive means mostly about -30% to -49%; further: on the % scale 0 is the no-effect control and ±100 the full control effect
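THP-1 cells pretreated 1 hr with compounds (up to 57.5 uM final), then stimulated with LPS (250 ng/mL final) plus ATP (1.25 mM final); secreted IL-1B measured by AlphaLISA after 16 hr, decreased signal indicating inhibition.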
HepG2 viability: kills HepG2 cells in TGF-b inhibitor counter-screen; HepG2 CAGA-GFP viability, ATP luminescence, 18 h; 410,000 tested, 0.76% active; Potency, µM (top dose mostly 46.1 µM), for inactives: at the top dose activity change, negative = cytotoxicity, hits mostly cytotoxic; further: potency means the concentration at half of the fitted maximal effect
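HepG2 CAGA-GFP cells (1000/well, DMEM with 1% FBS) received compound, then TGF-beta at 500 pg/mL final, and were incubated 18 hours at 37 degrees C. Viability was read by CellTiter-Glo luminescence. Media-only wells were set as complete cell-killing and DMSO as no toxicity.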
* hit, by the source's call. Unless noted, the call rests on the fitted dose curve; in most records, active means well fitted curve in the direction sought with a large enough effect; inconclusive means small, poorly fitted or top-dose-only effect, or another doubt; inactive means no such curve, though single readings can be large; an effect the other way counts as inactive or inconclusive.

For Cc1cccc2cc(CN(CC3CCCO3)C(=O)c3ccccc3F)c(N(C)C)nc12 (stereo not drawn) the results were S2 tox inactive.
CC1(C)N=C(N)N=C(N)N1c1ccc(Oc2ccc(Cl)cc2)c(Cl)c1 was read as S2 tox inconclusive, TGFb inhibitor inconclusive, ATXN2 expr inh inconclusive, IL1B secr inh -86.0* and HepG2 viability -33.2%.
CCc1ccccc1NC(=O)CN1C(=O)c2cccnc2Oc2ccc(Cl)cc21 was read as TGFb inhibitor 0.0% and HepG2 viability -21.7%.
`C[C@@H]1C[C@H]2[C@@H]3CCC4=CC(=O)C=C[C@]4(C)[C@@]3(F)[C@@H](O)C[C@]2(C)[C@@]1(O)C(=O)CO` gave S2 tox inactive, TGFb inhibitor 6.8%, ATXN2 expr inh 11.9%, IL1B secr inh -9.8 and HepG2 viability 9.8%.
For COc1ccc(C(O)(CC(C)C)C(CN2CCOCC2)c2ccccc2)cc1 (stereo not drawn) the results were S2 tox inactive, TGFb inhibitor inconclusive, ATXN2 expr inh -5.0%, IL1B secr inh -5.1 and HepG2 viability -17.4%.
`COc1cccc(NC(=O)N(Cc2c[nH]c3ccccc23)C2CCCCCC2)c1` gave S2 tox inconclusive, TGFb inhibitor inconclusive, ATXN2 expr inh 1.6% and HepG2 viability -54.4%.
Screening Cn1nc(-c2ccc(Cl)cc2)nc2c(=O)n(C)c(=O)nc1-2 returned TGFb inhibitor 1µM* and HepG2 viability 1.26µM*.
Screening CCCS(=O)(=O)c1ncc(Cl)c(C(=O)Nc2c(C(=O)c3ccccc3)oc3ccccc23)n1 returned S2 tox inactive, TGFb inhibitor -9.3%, ATXN2 expr inh 0.8% and HepG2 viability 6.9%.
For CCOC(=O)c1c(NC(C)=O)sc2c(O)c(CN3CCN(CC)CC3)ccc12 the results were S2 tox inconclusive, TGFb inhibitor inconclusive, ATXN2 expr inh 13.6%, IL1B secr inh -62.7* and HepG2 viability 11.2µM*.
Screening Cc1ccc(S(=O)(=O)N2CCN(Cc3cc(Br)ccc3O)CC2)cc1 returned S2 tox inactive, TGFb inhibitor 10µM*, ATXN2 expr inh -26.6% and HepG2 viability 0.8%.
`CCOC(=O)c1cnc(NCc2ccccc2OC)c2ccccc12` gave TGFb inhibitor -25.5% and HepG2 viability -12.5%.
`CCN1c2ccccc2NC2N=C(OC)C(c3ccccc3)C21` (stereo not drawn) gave S2 tox inactive, TGFb inhibitor 12.6µM*, ATXN2 expr inh inconclusive, IL1B secr inh 43.3 and HepG2 viability 11.2µM*.
`OC(CNCCc1ccc(Cl)cc1)COc1cc(Cl)ccc1Cl` (stereo not drawn) gave S2 tox inconclusive, TGFb inhibitor 15.8µM*, ATXN2 expr inh inconclusive, IL1B secr inh -18.1 and HepG2 viability -105.0%.
`C=C(C)C1CC=C(CN2CCC(O)CC2)CC1` (stereo not drawn) gave S2 tox inactive, TGFb inhibitor -4.1%, ATXN2 expr inh -7.3%, IL1B secr inh -2.8 and HepG2 viability 0.0%.
Screening O=C1NC[C@H](CCCCN2C[C@H](Cc3ccccc3)N(CCc3ccc(O)cc3)C(=O)C2=O)N(CCC2CCCCC2)C1=O returned S2 tox inactive, ATXN2 expr inh -4.7% and IL1B secr inh -57.5*.
Screening CCCCN(CCCC)C(=O)CN(C)S(=O)(=O)c1ccc2c(c1)c(=O)n(C)c(=O)n2C returned S2 tox inactive, TGFb inhibitor inconclusive, ATXN2 expr inh -3.2% and HepG2 viability -14.2%.
For COc1ccc(CN2CCC(CO)(CCOc3ccccc3)CC2)cc1C the results were S2 tox inactive, TGFb inhibitor -3.6%, ATXN2 expr inh -10.5%, IL1B secr inh -72.1* and HepG2 viability 12.1%.
For CCOc1ccccc1NC(=O)C1CCCN(S(=O)(=O)c2cccs2)C1 (stereo not drawn) the results were S2 tox inconclusive, TGFb inhibitor inconclusive, ATXN2 expr inh -18.4% and HepG2 viability -5.8%.
`Cc1cnc(NC(=O)c2cccs2)s1` gave S2 tox inactive, TGFb inhibitor -21.6%, ATXN2 expr inh 32.4%, IL1B secr inh -99.1* and HepG2 viability -23.1%.
Screening CN[C@H]1[C@@H](O)[C@@H]2O[C@@H]3O[C@H](C)CC(=O)[C@]3(O)O[C@@H]2[C@@H](NC)[C@H]1O returned ATXN2 expr inh 27.3µM*.
Screening Cc1cc(NC(=S)N(CCN2CCOCC2)Cc2ccccc2F)ccc1Cl returned S2 tox inactive, TGFb inhibitor inconclusive, ATXN2 expr inh -23.4%, IL1B secr inh -58.5* and HepG2 viability 13.3%.
Cc1ccc(NC(=O)c2cc(CN3CCOCC3)on2)cc1Cl was read as S2 tox inactive, TGFb inhibitor -5.2%, ATXN2 expr inh 16.8% and HepG2 viability -32.5%.
`CN1CCN(C(=O)c2cc3ccccc3[nH]2)CC1` gave S2 tox inactive, TGFb inhibitor 4.0%, IL1B secr inh 8.7 and HepG2 viability -19.6%.
Screening Cc1cccc(Nc2nc(N)c([N+](=O)[O-])c(NCCO)n2)c1 returned S2 tox inactive, TGFb inhibitor -1.0%, ATXN2 expr inh -14.9%, IL1B secr inh 20.6 and HepG2 viability 1.8%.
CCSc1ncc(Cl)c(C(=O)Nc2c(C(=O)Nc3cccc(C)c3)oc3ccccc23)n1 was read as HepG2 viability -14.2%.
`COCCCNc1ncnc2sc(C(=O)N3CCOCC3)c(C)c12` gave S2 tox inactive.
COc1ccc(S(=O)(=O)N(CCCN2CCCC2=O)Cc2cc3c(C)cc(C)cc3[nH]c2=O)cc1 was read as S2 tox inconclusive, TGFb inhibitor 1.1%, ATXN2 expr inh -11.6%, IL1B secr inh -54.2* and HepG2 viability 4.9%.
CCOC(=O)c1c(NC(=O)CN(CC)CC)sc2c1CCC2 was read as S2 tox inactive, TGFb inhibitor -27.9%, ATXN2 expr inh 4.3%, IL1B secr inh -6.6 and HepG2 viability -38.4%.
`CCOC(=O)c1c(NC(=O)COc2ccccc2OCC)sc2c1CC(C)(C)NC2(C)C` gave TGFb inhibitor -6.3%, ATXN2 expr inh inconclusive, IL1B secr inh -105.7* and HepG2 viability -83.2%.
`COc1cc(/C=C2/CCC/C(=C\c3cc(O)c(OC)c(Cl)c3)C2=O)cc(Cl)c1O` gave TGFb inhibitor inconclusive, ATXN2 expr inh inconclusive, IL1B secr inh -107.1* and HepG2 viability 12.6µM*.
